Source: PubChem BioAssay (NCI)
This is part of a sample that, as a whole, favours compounds with a hit. Of some 79,000 tested, about 15% had one in any assay. The source made the active and inactive calls. Rule as the data show it: active = growth inhibition above about 70%; inactive = the rest.

Experiments:
[1] = NCI Yeast Anticancer Drug Screen. Data for the mec2-1 strain (AID 157); settings: S. cerevisiae mec2-1 strain, hits give high values
Summary of the method: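 Readout is yeast growth inhibition, normalised to vehicle-treated controls, in the mec2-1 strain exposed to compound.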

[2] = NCI Yeast Anticancer Drug Screen. Data for the rad14 strain (AID 159);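 also: 0% = growth of vehicle-treated control cultures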; settings: S. cerevisiae rad14 strain growth inhibition, hits give high values
Summary of the method: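 Growth inhibition vs vehicle controls; genetically altered yeast strain (DNA damage repair defect) treated with test compounds.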

[3] = NCI Yeast Anticancer Drug Screen. Data for the CLN2oe strain (AID 163);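 also: 0% = growth of vehicle-only control cultures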; settings: S. cerevisiae CLN2oe strain, hits give high values
Summary of the method: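 Values reflect how much compound exposure reduced yeast growth, referenced to vehicle-exposed cells. Assay organism is a strain with a defined genetic change affecting cell-cycle control.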

[4] = NCI Yeast Anticancer Drug Screen. Data for the cln2 rad14 strain (AID 165);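 also: 0% = growth equal to vehicle treated cultures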; settings: S. cerevisiae cln2 rad14 strain, hits give high values
Summary of the method: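 Relative to vehicle controls, growth inhibition of compound-treated cln2 rad14 yeast was recorded.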

[5] = NCI Yeast Anticancer Drug Screen. Data for the bub3 strain (AID 167); settings: S. cerevisiae bub3 mutant strain, hits give high values
Summary of the method: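 Readout: yeast growth inhibition, expressed relative to vehicle-only wells. The test organism is a mutant strain from a panel with lesions in DNA repair or checkpoint genes.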

[6] = NCI Yeast Anticancer Drug Screen. Data for the wt2 strain (AID 169);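 also: 0% = growth of vehicle-treated yeast cultures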; settings: S. cerevisiae wt2 strain growth inhibition, hits give high values
Summary of the method: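 Values express reduction in yeast growth under compound treatment, referenced to vehicle-treated cells.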

[7] = NCI Yeast Anticancer Drug Screen. Data for the mlh1 strain (AID 171);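 also: 0% = growth of vehicle-treated control cultures of the same strain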; settings: S. cerevisiae mlh1 strain growth inhibition, hits give high values
Summary of the method: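 Steps: expose the defined-mutant yeast strain to compound; expose a parallel culture to vehicle; measure growth; express compound effect as inhibition relative to the vehicle culture.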

[8] = NCI Yeast Anticancer Drug Screen. Data for the sgs1 strain (AID 173);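 also: 0% = growth of vehicle-only control cultures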; settings: S. cerevisiae sgs1 mutant, hits give high values
Summary of the method: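 Treat defined-mutant yeast with compound; measure growth; calculate inhibition relative to vehicle-treated cells.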

[9] = NCI Yeast Anticancer Drug Screen. Data for the mlh1 rad18 strain (AID 175); settings: S. cerevisiae mlh1 rad18 strain growth inhibition, hits give high values
Summary of the method: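 Test agents were incubated with a yeast strain of defined genotype (DNA damage repair defect). Inhibition of growth was derived by comparison with vehicle-exposed cultures.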

[10] = NCI Yeast Anticancer Drug Screen. Data for the rad18 strain (AID 177); settings: S. cerevisiae rad18 mutant growth inhibition, hits give high values
Summary of the method: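 A genetically defined yeast mutant impaired in DNA damage repair was treated with test compounds, then its growth was measured against cultures receiving vehicle alone.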

[11] = NCI Yeast Anticancer Drug Screen. Data for the rad52 strain (AID 147);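 also: 0% = growth of vehicle-treated control cultures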; settings: S. cerevisiae rad52 mutant growth inhibition, hits give high values
Summary of the method: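 Screen used a yeast mutant impaired in DNA repair. After compound exposure, growth was measured. Values reflect inhibition compared with vehicle-treated cells.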

[12] = NCI Yeast Anticancer Drug Screen. Data for the wt1 strain (AID 149);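 also: 0% = growth of vehicle-treated wt1 cultures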; settings: S. cerevisiae wt1 strain (SPY 50644) growth inhibition, hits give high values
Summary of the method: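 Growth inhibition read against vehicle controls after compound exposure of the wt1 yeast strain.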

[13] = NCI Yeast Anticancer Drug Screen. Data for the rad50EPP+ strain (AID 151);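 also: 0% = growth of vehicle-treated control cultures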; settings: S. cerevisiae rad50 mutant strain, hits give high values
Summary of the method: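 Exposing the rad50EPP+ strain to each compound, growth was compared with vehicle-only cultures to give inhibition.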

[14] = NCI Yeast Anticancer Drug Screen. Data for the mgt1 strain (AID 153); settings: S. cerevisiae mgt1 mutant growth inhibition, hits give high values
Summary of the method: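 Genetically defined yeast (mgt1) treated with compound; inhibition of growth expressed against vehicle-treated controls.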

[15] = NCI Yeast Anticancer Drug Screen. Data for the rad50 strain (AID 155);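 also: 0% = growth of vehicle-only cultures of the same strain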; settings: S. cerevisiae rad50 strain growth inhibition, hits give high values
Summary of the method: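 Readout: growth inhibition relative to vehicle-treated cultures. Compound exposure was carried out in a genetically defined yeast strain deficient in DNA damage repair.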

[16] = at 5.0 µM (retest, dose inferred, filed as 0.5)
[17] = at 50.0 µM (retest, dose inferred, filed as 5.0)

Measured: growth inhibition

COc1ccc2c(c1)[nH]c1c(/C=C/c3ccccc3)nccc12
active: [1]; at 33.0 µM 75% | [1]; [17] 93% | [1]; at 50.0 µM 92.1% | [1]; at 100.0 µM 98% | [2]; at 33.0 µM 71% | [2]; at 100.0 µM 97% | [3]; at 100.0 µM 98% | [4]; [17] 74% | [4]; at 50.0 µM 70.7% | [5]; [17] 82% | [5]; at 50.0 µM 87.8% | [5]; at 100.0 µM 98% | [6]; at 100.0 µM 97% | [7]; at 100.0 µM 96% | [8]; at 33.0 µM 78% | [8]; at 100.0 µM 97% | [9]; [17] 95% | [9]; at 50.0 µM 89.5% | [10]; at 100.0 µM 97%
inactive: [1]; [16] 42% | [1]; at 11.0 µM 1% | [2]; at 1.2 µM -29% | [2]; at 3.7 µM -25% | [2]; at 11.0 µM -22% | [3]; at 1.2 µM -15% | [3]; at 3.7 µM -23% | [3]; at 11.0 µM -38% | [3]; at 33.0 µM 63% | [4]; [16] 40% | [5]; at 1.2 µM 12% | [5]; at 3.7 µM 19% | [5]; [16] -24% | [5]; at 11.0 µM 27% | [5]; at 33.0 µM 48% | [6]; at 1.2 µM -36% | [6]; at 3.7 µM -29% | [6]; at 11.0 µM -30% | [6]; at 33.0 µM 68% | [7]; at 1.2 µM -42% | [7]; at 3.7 µM -36% | [7]; at 11.0 µM -35% | [7]; at 33.0 µM 68% | [8]; at 1.2 µM 2% | [8]; at 3.7 µM -7% | [8]; at 11.0 µM -3% | [9]; [16] 29% | [10]; at 1.2 µM 11% | [10]; at 3.7 µM 0% | [10]; at 11.0 µM 6% | [10]; at 33.0 µM 67%

O=NN(CCCl)C(=O)NC1CCCCC1
active: [10]; at 11.0 µM 84% | [10]; at 33.0 µM 92%
inactive: [11]; at 1.2 µM 6% | [11]; at 3.7 µM 11% | [11]; at 11.0 µM 33% | [11]; at 33.0 µM 44% | [11]; at 100.0 µM 50% | [12]; at 1.2 µM -2% | [12]; at 3.7 µM -1% | [12]; at 11.0 µM 1% | [12]; at 33.0 µM 5% | [12]; at 100.0 µM -5% | [13]; at 1.2 µM 16% | [13]; at 3.7 µM 24% | [13]; at 11.0 µM 45% | [13]; at 33.0 µM 61% | [13]; at 100.0 µM 49% | [14]; at 1.2 µM -3% | [14]; at 3.7 µM -2% | [14]; at 11.0 µM 1% | [14]; at 33.0 µM 2% | [14]; at 100.0 µM 10% | [15]; at 1.2 µM 5% | [15]; at 3.7 µM 12% | [15]; at 11.0 µM 39% | [15]; at 33.0 µM 55% | [15]; at 100.0 µM 52% | [1]; at 1.2 µM -1% | [1]; at 3.7 µM 4% | [1]; at 11.0 µM 10% | [1]; at 33.0 µM 13% | [1]; at 100.0 µM 13% | [2]; at 1.2 µM 1% | [2]; at 3.7 µM 7% | [2]; at 11.0 µM 13% | [2]; at 33.0 µM 15% | [2]; at 100.0 µM 14% | [5]; at 1.2 µM -4% | [5]; at 3.7 µM -3% | [5]; at 11.0 µM 3% | [5]; at 33.0 µM 14% | [5]; at 100.0 µM 12% | [6]; at 1.2 µM -3% | [6]; at 3.7 µM -2% | [6]; at 11.0 µM 2% | [6]; at 33.0 µM 11% | [6]; at 100.0 µM 49% | [7]; at 1.2 µM 0% | [7]; at 3.7 µM 1% | [7]; at 11.0 µM 8% | [7]; at 33.0 µM 11% | [7]; at 100.0 µM 17% | [8]; at 1.2 µM 4% | [8]; at 3.7 µM 7% | [8]; at 11.0 µM 22% | [8]; at 33.0 µM 34% | [8]; at 100.0 µM 43% | [10]; at 1.2 µM 29% | [10]; at 3.7 µM 46% | [10]; at 100.0 µM 53%
